Each structure is given as a SMILES string. The campaign covered roughly 23,000 compounds. About 30 (0.1%) showed an effect of 50% or more. The entries come from a sample that favours strong results as a whole. Entries with a potency or affinity are not part of this list.

This test deals with Pseudomonas aeruginosa. To be noted: Concentration 32 ug.mL-1; ASSAY_TEST Inhibition of Bacterial Growth; detection method Absorption (OD600); MEDIA CAMHB; plate type 384well; NBS; CORNING #3640; time 18 hr.
The compound `CC(CC(=O)NCCc1ccccc1)NC(=O)[C@H](O)C(C)(C)CO` (stereo partly specified) returned an Inhibition of 72.5%. In turn, `CC(C)(COP(=O)(O)O)[C@@H](O)C(=O)NCCC(=O)NCCc1ccccc1` displayed an Inhibition of 35.19%. As for `CC(C)(C)C(O)C(=O)NCCC(=O)NCCc1ccccc1` (stereo unspecified), the Inhibition was 40.95%.

In turn, `CC(C)(CO)[C@@H](O)C(=O)N/C=C/C(=O)NCCc1ccccc1` showed an Inhibition of 39.92%. Then `CC(C)(CN)C(O)C(=O)NCCC(=O)NCCc1ccccc1` (stereo unspecified), with 51.6%; and `CC(C)(CO)[C@@H](O)C(=O)NCCC(=S)NCCc1ccccc1`, with 38.53%.

These data come from ChEMBL document CHEMBL4513148, “CO-ADD screening of Stellenbosch University (South Africa) compounds”.
